What all share (assay): NCI-60 one-dose screen, 48 h (100 = growth as untreated, 0 = no growth, -100 = all killed)
Holding throughout (conditions): 10 µM unless noted

In test [1] the test system is HCT-15 colon.
Test [2] has as its system HT29 colon.
The subject of test [3] is SNB-75 CNS.
For test [4], the system named is SNB-19 CNS.
The subject of test [5] is U251 CNS.
In test [6] the test system is PC-3 prostate.
Test [7] has as its system SK-MEL-5 melanoma.
Test [8] deals with UACC-62 melanoma.
Test [9] deals with LOX IMVI melanoma.
Test [10] concerns SK-MEL-28 melanoma.

The panel holds about 83,000 compounds, 20% with a hit somewhere; the sample as a whole holds those more often.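 Each cell line was grown in a 96-well plate and treated with one concentration of compound for 48 hours. Values below 10 were considered active.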 Unmarked numbers belong to inactive results. The source made the active and inactive calls.

Take `O=C(/C=C\c1ccc(O)c(O)c1)c1ccccc1O`: the growth was 46% in [1]; 90.8% in test [2]; 76.9% in test [3]; 81.4% in [4]; 69% in test [5]; 76.7% in test [6]. Moreover, the growth in test [7] was 77.2%; in [8], 72.6%; in test [9], 75.1%; in test [10], 94.9%.

Take `O=C1C2C(c3cccs3)C=C(c3ccc(Cl)cc3)N2C(=S)N1c1ccccc1` (stereo not given): the growth in test [1] was 112%; in [2], 114%; in test [3], 97.9%; in test [4], 94.4%; in test [5], 97.9%; in [6], 85.7%. Further, the growth was 97.8% in test [7], 88.8% in test [8], 98% in test [9] and 105% in test [10].

Regarding `CC(C)(C)n1cc(-c2ccnc(NCCNS(=O)(=O)c3cccc4ccccc34)c2)c(-c2cccc(O)c2)n1`, the growth in [1] is 20.9%; in [2], 6.71% (active); in test [3], 37.9%; in test [4], 88%; in [5], 57.5%; in test [6] it was 59%. Also, the growth in test [7] was 45.1%; in test [8], 76.9%; in test [9], 61.8%; in [10], 83.4%.

With `CCN(CC)CCCNC(=O)c1c2c(n3ccccc13)C(=O)c1ncccc1C2=O`, the growth in test [1] is -73.6% (active); in test [2], -28.5% (active); in [3], -87.2% (active); in test [4], -71.3% (active); in test [5], -83.8% (active); in [6] it was -19.8% (active). Further, the growth in [7] was -99.2% (active); in [8], -53.8% (active); in [9], -71.2% (active); in [10], 22.8%.

Consider `CNc1nc2ncc(-c3c(C)noc3C)cc2n1Cc1ccccc1`, for which the growth in test [1] was 51.2%; in test [2] it was 31.8%; in [3], 0.561% (active); in test [4] it was 59.3%; in test [5] it was 61%; in test [6], 32.2%. The growth in [7] was 47.9%; in [8], 17%; in test [9], 32.5%; in [10] it was 57.4%.

As to `O=C(O)c1nn(-c2ccc(Cl)cc2)nc1N1CCCC1`, the growth in [1] was 92.2%; in test [2] it was 104%; in [3], 85.7%; in test [4], 103%; in test [5], 92.3%; in test [6], 95.4%. In addition, the growth in [7] was 96.4%; in [8] it was 99.6%; in test [9] it was 93.6%; in [10] it was 105%.

For `NC(=O)[C@@H]1Cc2ccccc2CN1C(=O)c1ccc2c(c1)Cc1ccccc1-2`, the growth in [1] is 74.6%; in test [2], 89.1%; in test [3], 85.7%; in test [4], 86.7%; in test [5], 83%; in test [6], 61.9%. The growth in [7] is 46.6%; in test [8], -36.9% (active); in test [9], 90.8%; in test [10], 116%.

With `Cc1c2cnccc2c(C)c2c1c1cc(C(=O)O)ccc1n2C`, the growth in test [1] is 1.03% (active); in [2], 7.11% (active); in test [3] it was -7.4% (active); in test [4], 2.23% (active); in test [5] it was 0.0209% (active); in test [6], 10.4%. The growth in test [7] is -84.7% (active); in [8] it was -55% (active); in test [9], -27.1% (active); in test [10], -27.4% (active).

Take `C=CC(=O)Nc1ccc2ncnc(Nc3cccc(NS(=O)(=O)CCC)c3Cl)c2c1`: the growth in [1] is 67.9%; in test [2] it was 7.98% (active); in test [3], 8.28% (active); in [4], 49%; in test [5] it was 52.5%; in test [6] it was 68%. In addition, the growth was 52.4% in test [7], 6.45% (active) in [8], 40.7% in [9] and 15% in test [10].

For the molecule `O=C(/C=C/C12c3ccccc3C(c3ccccc31)C1C(=O)NC(=O)C12)c1cccs1` (stereo not given), the growth in test [1] was 26.3%; in test [2] it was 22.6%; in test [3], 17.1%; in test [4], 39.2%; in test [5] it was 15.8%; in test [6], 33.6%. Further, the growth in test [7] is 54.8%; in [8] it was 37.2%; in [9], 28.6%; in test [10], 45.8%.

Turning to `Oc1ccc(C2OCCO2)c2cccnc12`, the growth in [1] was 32%; in test [2], 78.3%; in [3], 80.6%; in test [4], 64.4%; in test [5], 27.4%; in test [6], 32%. The growth was 48.4% in test [7], 51.4% in [8], 38.4% in test [9] and 63.4% in test [10].

For `COc1ccc(-c2nc3cc(C(=O)NC4CCCCC4)ccc3n2C2CCCCC2)cc1`, the growth in test [1] was 21.5%; in [2], 38.3%; in [3] it was 91.6%; in [4], 109%; in test [5], 91.5%; in test [6], 95.8%. Further, the growth was 65.3% in [7], 95.3% in test [8], 76.9% in [9] and 100% in test [10].

Consider `COc1cc(/C=C/c2cc(/C=C/c3ccc(O)c(OC)c3)n(C(=O)Nc3ccc(C)cc3C)n2)ccc1O`, for which the growth is 3.84% (active) in [1]; -38.5% (active) in [2]; -30.5% (active) in [3]; 2.45% (active) in test [4]; -12.3% (active) in test [5]; -10.8% (active) in test [6]. Besides, the growth in test [7] is -83.4% (active); in [8], -48.5% (active); in [9] it was -29.8% (active); in test [10], 5.57% (active).
